Bioassay records: PubChem BioAssay, National Center for Advancing Translational Sciences (NCATS)
ELG1 genotoxic: genotoxicity induction in ELG1-luciferase HEK293T cells | HEK293T ELG1-luciferase reporter, luminescence, 16 h | Potency, µM (top dose mostly 46 µM), for inactives: at the highest dose activity change, positive = activation, hits mostly activators | 1.3% of 330,000 active; further: % of control where 0% means no effect; nearly all actives have a fitted effect of over 60% in size
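After overnight (16 hr) compound treatment at 37 °C, ELG1-luciferase HEK293T cells were lysed with ONE-Glo; luminescence quantified 30 min later at room temperature.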
FLuc counter: firefly luciferase modulation, counter-screen for miR-21 project. 6.9% of 360,000 active. purified FLuc, Km substrates, luminescence inhibition. Potency, µM (doses to about 57.5 µM), for the others: at the top dose activity change, negative = inhibition, usual class: inhibitors. P08659;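 further: plate controls were vehicle for no effect and reference inhibitor for full effect; nearly all actives have a fitted effect of over 55% in size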
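Purified P. pyralis luciferase (10nM final) with 10uM D-luciferin and 10uM ATP (Km levels) in 50mM Tris acetate pH 7.5, 10mM Mg acetate, 0.01% Tween-20, 0.05% BSA; qHTS 6-point titration, ~60 µM downward; luminescence read.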
SMN2 splice enh: SMN2 splice variant enhancement; Potency, µM (highest dose often 46.1 µM), without a hit: top-dose activity change, positive = activation, most hits filed as activators; 2.8% of 210,000 active; HEK293 SMN2-luciferase splicing reporter, luminescence, 30-36 h; further: % of control where 0% means no effect; nearly all actives have a fitted effect of over 55% in size
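qHTS luciferase splicing reporter: luminescence rises when SMN2 exon 7 is included in transfected HEK293 cells. Compound exposure lasted 30-36 h at 37C, with 4.5 mM final sodium butyrate as control, followed by a ONE-Glo read.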
Rab9 prom act: activates the Rab9 promoter | Huh7 Rab9 promoter-luciferase reporter, luminescence, 24 h | Potency, µM (series often up to 9.22 µM), inactives show at the highest dose activation, negative = inhibition, hits mostly activators | 2.8% of 320,000 active; further: % of control where 0% means no effect; nearly all actives have a fitted effect of over 60% in size
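Huh7 cells stably carrying a Rab9 promoter-luciferase reporter, 1500 cells per well in OP-MEM I with 10% FBS, treated with compound 24 hours at 37C. Luciferase activity read by luminescence after 10 minutes with Amplite reagent.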
ELG1 repair inh: ELG1-dependent DNA repair inhibition. Potency, µM (series often up to 46.1 µM), without a hit: top-dose activity change, negative = inhibition, hits mostly inhibitors. HEK293T ELG1-luciferase reporter, luminescence, 16 h; DNA damage induced by 5-fluorouridine. 2.3% of 330,000 active; further: on the % scale 0 is the no-effect control and ±100 the full control effect; nearly all actives have a fitted effect of over 55% in size
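In this reporter screen, reduction of luminescence relative to DMSO vehicle indicated activity. Compounds and 5-fluorouridine were added together to 2,000 cells per well, incubated for 16 hr at 37 °C, then developed with ONE-Glo.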
NPC1 promoter act: activators of NPC1 promoter; Huh7 NPC1 promoter luciferase reporter, 24 h; Potency, µM (titrated, usually from 9.22 µM), for inactives: top-dose activation, most hits filed as activators; 2.4% of 320,000 active; further: % of control where 0% means no effect; nearly all actives have a fitted effect of over 60% in size
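Compounds in DMSO were transferred onto Huh7 NPC1-luciferase reporter cells pre-incubated 2 h; after 24 h at 37 °C, Amplite reagent was dispensed and luminescence recorded 10 min later.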
ELG1 FLuc counter: luciferase inhibition in cell-free luciferin readout for ELG1 hits | shares compounds with ELG1 repair inh | cell-free firefly luciferase luminescence counter-screen, ViewLux | Potency, µM (top dose mostly 46.1 µM), for the others: at the highest dose activity change, negative = inhibition, most hits filed as inhibitors | 3% of 350 active; further: on the % scale 0 is the no-effect control and ±100 the full control effect
ELG1-Luc inh: confirmation of human ELG1-dependent DNA repair inhibitors. shares compounds with ELG1 repair inh. HEK293T ELG1-luciferase levels, luminescence; cells co-treated with 5-fluorouridine. AID 624248. Potency, µM (titrated, usually from 46.1 µM), for the others: at the highest dose activity change, negative = inhibition, most hits filed as inhibitors. 68% of 670 active; further: on the % scale 0 is the no-effect control and ±100 the full control effect; nearly all actives have a fitted effect of over 55% in size
Target sequence (Q96QE3 whole entry, looked up): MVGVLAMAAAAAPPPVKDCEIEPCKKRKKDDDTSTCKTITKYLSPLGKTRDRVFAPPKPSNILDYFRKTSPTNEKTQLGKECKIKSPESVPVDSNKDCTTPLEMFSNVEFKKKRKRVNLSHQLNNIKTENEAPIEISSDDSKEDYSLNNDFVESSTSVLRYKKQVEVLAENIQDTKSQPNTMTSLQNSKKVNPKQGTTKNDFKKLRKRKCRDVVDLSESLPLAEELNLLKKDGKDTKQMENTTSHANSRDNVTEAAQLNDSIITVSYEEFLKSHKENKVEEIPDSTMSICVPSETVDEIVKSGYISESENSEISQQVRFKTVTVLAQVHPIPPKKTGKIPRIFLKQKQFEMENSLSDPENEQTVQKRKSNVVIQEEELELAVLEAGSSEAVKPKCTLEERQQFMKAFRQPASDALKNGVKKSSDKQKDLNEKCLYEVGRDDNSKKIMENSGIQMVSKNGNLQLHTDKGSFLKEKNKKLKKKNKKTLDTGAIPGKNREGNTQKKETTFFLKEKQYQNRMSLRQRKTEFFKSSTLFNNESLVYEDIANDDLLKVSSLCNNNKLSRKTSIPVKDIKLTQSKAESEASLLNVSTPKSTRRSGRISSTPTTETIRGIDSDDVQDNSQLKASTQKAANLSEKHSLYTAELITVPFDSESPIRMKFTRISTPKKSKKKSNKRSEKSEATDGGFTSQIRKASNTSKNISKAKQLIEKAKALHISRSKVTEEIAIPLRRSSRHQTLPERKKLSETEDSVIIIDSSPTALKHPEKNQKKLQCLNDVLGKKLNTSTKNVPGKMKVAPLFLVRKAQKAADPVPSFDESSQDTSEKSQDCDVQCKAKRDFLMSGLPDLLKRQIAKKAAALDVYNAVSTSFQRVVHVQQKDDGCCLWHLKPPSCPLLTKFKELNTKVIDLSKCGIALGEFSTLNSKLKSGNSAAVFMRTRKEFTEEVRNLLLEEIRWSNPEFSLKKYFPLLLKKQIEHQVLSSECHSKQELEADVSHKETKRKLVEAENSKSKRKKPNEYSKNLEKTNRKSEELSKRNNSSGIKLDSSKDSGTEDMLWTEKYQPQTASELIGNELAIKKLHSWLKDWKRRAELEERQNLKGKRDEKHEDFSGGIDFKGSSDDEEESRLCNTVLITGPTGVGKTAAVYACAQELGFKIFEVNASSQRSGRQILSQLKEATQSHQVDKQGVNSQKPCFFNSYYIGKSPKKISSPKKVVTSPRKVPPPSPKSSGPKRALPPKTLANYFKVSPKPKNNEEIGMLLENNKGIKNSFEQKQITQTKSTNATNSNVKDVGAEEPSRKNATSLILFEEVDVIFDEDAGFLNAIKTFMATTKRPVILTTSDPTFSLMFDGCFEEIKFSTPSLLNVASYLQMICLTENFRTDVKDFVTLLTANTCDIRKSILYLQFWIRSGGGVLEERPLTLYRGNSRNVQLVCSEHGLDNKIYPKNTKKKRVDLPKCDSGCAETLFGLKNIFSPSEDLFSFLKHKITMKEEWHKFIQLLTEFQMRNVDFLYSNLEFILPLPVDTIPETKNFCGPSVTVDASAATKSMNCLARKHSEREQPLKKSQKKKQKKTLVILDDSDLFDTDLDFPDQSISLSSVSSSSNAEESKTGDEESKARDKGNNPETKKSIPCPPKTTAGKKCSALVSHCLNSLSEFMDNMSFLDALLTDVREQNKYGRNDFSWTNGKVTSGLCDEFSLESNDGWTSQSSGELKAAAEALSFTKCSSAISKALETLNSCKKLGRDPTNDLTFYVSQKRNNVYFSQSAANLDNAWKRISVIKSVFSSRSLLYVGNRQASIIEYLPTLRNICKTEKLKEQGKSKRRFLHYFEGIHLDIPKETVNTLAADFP
ELG1 MMS Luc: MMS-stimulated human ELG1 repair inhibition, confirmed; 53% of 670 active; shares compounds with ELG1 repair inh; HEK293T luciferase-tagged ELG1 level, MMS stimulated; Potency, µM (titrated, usually from 46.1 µM), for the others: top-dose activity change, negative = inhibition, actives largely listed as inhibitors; AID 624249; further: on the % scale 0 is the no-effect control and ±100 the full control effect; nearly all actives have a fitted effect of over 60% in size
ELG1 5-FU: confirmation of ELG1 repair inhibitors: viability with 5FU. shares compounds with ELG1 repair inh. cell viability with 5-FU, ELG1-dependent repair. Potency, µM (top dose mostly 46.1 µM), for inactives: at the top dose activity change, negative = viability loss, hits mostly cytotoxic. 670 tested, under 10 active. AID 624250;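 further: ELG1-luc HEK293T cells cotreated with 5-fluorouridine at 10 µM final; viability measured 16 h after compound addition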
ELG1 MMS viab: confirmation of ELG1 repair inhibitors: viability with MMS. shares compounds with ELG1 repair inh. Cell viability with MMS, ELG1-dependent DNA repair. Potency, µM (highest dose often 46.1 µM), without a hit: at the top dose activity change, negative = viability loss, most hits filed as cytotoxic. 33% of 670 active. AID 624251;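 further: ELG1-luc HEK293T cells co-treated with 10 µM MMS; viability read 16 h after compound addition; on the % scale 0 is the no-effect control and ±100 the full control effect; nearly all actives have a fitted effect of over 60% in size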
ELG1 unstim viab: unstimulated viability counter-screen for ELG1 repair hits | shares compounds with ELG1 repair inh | cell viability counter-screen, unstimulated, luminescence | Potency, µM (doses to about 45.9 µM), for the others: top-dose activity change, negative = loss of viability, actives largely listed as cytotoxic | 8% of 900 active | AID 624252;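 further: compound exposure lasted 16 hours before reading; on the % scale 0 is the no-effect control and ±100 the full control effect; nearly all actives have a fitted effect of over 55% in size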
FLuc enzyme: firefly luciferase inhibition counter-screen; shares compounds with ELG1 repair inh; purified firefly luciferase, luminescence counter-screen; Potency, µM (doses to about 57.5 µM), for inactives: at the top dose activity, negative = inhibition, hits mostly inhibitors; 10% of 350 active; AID 624253; further: on the % scale 0 is the no-effect control and ±100 the full control effect
Starred values were filed as active, the others as inactive; [ ] = remark or other dose. Sampled rows, rich in hits. Any-hit rate of the full collection: about 9.4%. The call rests on the fitted dose curve; in most records, active means well fitted curve in the direction sought with a large enough effect; inconclusive means small, poorly fitted or top-dose-only effect, or another doubt; inactive means no such curve, though single readings can be large; an effect the other way counts as inactive or inconclusive. Potency means the concentration at half of the fitted maximal effect.

`O=C(Nc1ccc(F)cc1)c1ccc2c(=O)n(CC3CCCO3)c(=S)[nH]c2c1` (centres undefined) gave ELG1 genotoxic -18%, FLuc counter 2%, Rab9 prom act -1%, ELG1 repair inh 4.1µM*, NPC1 promoter act -4%, ELG1-Luc inh 5.6µM*, ELG1 MMS Luc 22µM*, ELG1 5-FU inconclusive, ELG1 MMS viab inconclusive and ELG1 unstim viab -20%.
For CC(NC(=O)C(=O)Nc1c2c(nn1-c1ccc(F)cc1)CSC2)c1ccccc1 (centres undefined) the results were FLuc counter -3%.
`CCCCN(CCCC)CCCNC(=O)c1ccc2nc(N3CCCCC3)sc2c1` gave FLuc counter 4% and SMN2 splice enh 15%.
Screening Cc1cccc(Cn2cc(SCC(=O)Nc3nccs3)c3ccccc32)c1 returned ELG1 genotoxic 4.1µM*, FLuc counter -13%, SMN2 splice enh 9%, Rab9 prom act inconclusive, ELG1 repair inh inconclusive, NPC1 promoter act inconclusive, ELG1 FLuc counter 67%, ELG1 unstim viab -8% and FLuc enzyme 2.9µM*.
CCCCCCCCCCCCCCC[C@@H](O)[C@H](CO)NC(C)=O was read as SMN2 splice enh -7%.
`COc1ccc2ncn(-c3ccccc3)c2c1` gave ELG1 genotoxic -10%, FLuc counter 3%, SMN2 splice enh -15%, Rab9 prom act 3%, ELG1 repair inh 2.3µM*, NPC1 promoter act -2%, ELG1-Luc inh inconclusive, ELG1 MMS Luc inconclusive, ELG1 5-FU 9%, ELG1 MMS viab inconclusive and ELG1 unstim viab 7%.
Screening CC(C)CN1CCC2(CC1)CCN(S(=O)(=O)c1ccccc1)CC2 returned SMN2 splice enh -10%.
For CCOc1ccc(CCNc2nc3c(c(=O)n(C)c(=O)n3C)n2CC)cc1OCC the results were ELG1 genotoxic -15%, FLuc counter 0%, SMN2 splice enh -86%, Rab9 prom act -29%, ELG1 repair inh inconclusive, NPC1 promoter act -11%, ELG1 FLuc counter -11%, ELG1-Luc inh 14µM*, ELG1 MMS Luc 11µM*, ELG1 5-FU 4%, ELG1 MMS viab -18%, ELG1 unstim viab -7% and FLuc enzyme 1%.
FC(F)(F)c1cc(NC(=S)N2c3ccccc3-n3cccc3[C@H]2c2cccnc2)cc(C(F)(F)F)c1 was read as SMN2 splice enh -2%[9.22 µM].
Screening CCCCSc1nc2ccc(Nc3nc(N4CCOCC4)nc(N4CCOCC4)n3)cc2s1 returned ELG1 genotoxic -2%, FLuc counter -18%, SMN2 splice enh -20%, Rab9 prom act 0%, ELG1 repair inh 16µM*, NPC1 promoter act -7%, ELG1 FLuc counter 5%, ELG1-Luc inh 13µM*, ELG1 MMS Luc inconclusive, ELG1 5-FU inconclusive, ELG1 MMS viab 0%, ELG1 unstim viab -10% and FLuc enzyme -6%.
`CC(C)Oc1ccc(C(=O)NCC(c2ccc(N(C)C)cc2)N2CCCC2)cc1` (centres undefined) gave FLuc counter 4%.
`COc1ccc(NC(=O)CCc2c(C)nc3c(-c4ccccc4)c(C)nn3c2C)cc1Cl` gave FLuc counter 5% and SMN2 splice enh -1%.
`N#Cc1cccc(NC(=O)N2CC[C@@]3(CCCN(C(=O)c4ccncc4)C3)C2)c1` gave SMN2 splice enh 11%.
`Cc1c(Cl)cccc1NC(=O)Nc1nnc(N(C)Cc2ccccc2)s1` gave FLuc counter -14%.
For CCN1C(=O)[C@@H]2[C@@H](c3ccc(-c4ccc(Cl)c(Cl)c4)cc3)N3CCC[C@@]3(C(=O)OC)[C@@H]2C1=O the results were ELG1 genotoxic -9%, ELG1 repair inh 2.3µM*, ELG1-Luc inh 6.3µM*, ELG1 MMS Luc 8.9µM*, ELG1 5-FU inconclusive, ELG1 MMS viab 10µM* and ELG1 unstim viab inconclusive.
`O=C(Cn1cnc2cc([N+](=O)[O-])ccc2c1=O)Nc1cccc(S(=O)(=O)N2CCOCC2)c1` gave ELG1 genotoxic 2%, FLuc counter -13%, SMN2 splice enh 1%, Rab9 prom act -1%, ELG1 repair inh 3.3µM*, NPC1 promoter act 11%, ELG1-Luc inh inconclusive, ELG1 MMS Luc 28%, ELG1 5-FU inconclusive, ELG1 MMS viab -11% and ELG1 unstim viab inconclusive.
